Experimental data: PubChem BioAssay (EPA / NIEHS)
The source made the active and inactive calls. The calls were made as follows: active = hit-call score of the fitted dose curve at least 0.9, where 1 is the maximum; inactive = score below 0.9.

How the values were obtained:
[1] = biological target: Bile acid receptor (Homo sapiens) (UniProt Q96RI1); test: ATG_IR1_CIS: Attagene CIS-FACTORIAL HepG2 Assay for human Nuclear Receptor Subfamily 1 Group H Member 4 (NR1H4), IR1 submotif (AID 2282946); details: IR1 reporter transcription, actives raise or lower the signal
Bile acid receptor (Homo sapiens), sequence (Q96RI1 whole entry, looked up): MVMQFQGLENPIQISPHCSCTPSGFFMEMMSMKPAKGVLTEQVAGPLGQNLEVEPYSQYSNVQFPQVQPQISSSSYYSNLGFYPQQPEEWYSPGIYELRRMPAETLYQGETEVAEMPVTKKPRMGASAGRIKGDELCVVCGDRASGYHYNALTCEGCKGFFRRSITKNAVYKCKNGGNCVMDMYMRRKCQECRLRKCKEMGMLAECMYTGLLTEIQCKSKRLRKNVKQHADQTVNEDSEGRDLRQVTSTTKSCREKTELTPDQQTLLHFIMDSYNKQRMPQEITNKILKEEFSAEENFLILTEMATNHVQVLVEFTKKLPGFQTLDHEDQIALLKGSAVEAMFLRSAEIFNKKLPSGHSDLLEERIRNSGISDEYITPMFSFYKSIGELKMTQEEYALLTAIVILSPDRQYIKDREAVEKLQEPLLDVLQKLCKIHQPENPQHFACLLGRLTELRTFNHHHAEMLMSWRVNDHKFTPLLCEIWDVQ
Procedure, shortened: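 Readout: reporter transcript levels by RT-PCR with fluorescent capillary electrophoresis, from HepG2 cells transiently transfected with multiplexed cis-regulated reporters and dosed 24 h. Gain- or loss-of-signal fitted versus DMSO negative control.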

[2] = ATG_GRE_CIS: Attagene CIS-FACTORIAL HepG2 Assay for human Glucocorticoid Response Elements (GRE) (AID 2282947); details: HepG2 GRE cis-reporter, Attagene multiplex mRNA; actives raise or lower the signal
Procedure, shortened: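 HepG2, transient cis-reporter transfection, 24 h. Reporter mRNA: RT-PCR then CE, fluorescence. Fit both directions vs DMSO.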

[3] = ATG_ISRE_CIS: Attagene CIS-FACTORIAL HepG2 Assay for human Interferon Regulatory Factor 1 (IRF1) binding to an Interferon-Stimulated Response Element (ISRE) (AID 2282948); details: HepG2 ISRE cis-reporter (Attagene), mRNA transcription readout; actives raise or lower the signal
Procedure, shortened: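 Uses HepG2 liver cells transfected with cis-regulated reporters and measures mRNA 24 h post-dosing through RT-PCR, primer-extension labelling and capillary electrophoresis, with DMSO as negative control.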

[4] = ATG_M_32_CIS: Attagene CIS-FACTORIAL HepG2 Assay for M32 Transcription Factor (Internal Marker) (AID 2282949); details: HepG2 Attagene cis-factorial M32 reporter, mRNA; actives raise or lower the signal;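 also: background control marker of the multiplexed CIS panel rather than a real target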
Procedure, shortened: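 Transient MRTU transfection of HepG2; 24 h compound treatment; TriZol RNA, oligo(dT) RT, reporter PCR, 6-FAM primer extension, HpaI cut, CE. Gain/loss of signal vs DMSO.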

[5] = ATG_M_06_CIS: Attagene CIS-FACTORIAL HepG2 Assay for M06 Transcription Factor (Internal Marker) (AID 2282950); details: HepG2 Attagene CIS-FACTORIAL M06 internal marker reporter; actives raise or lower the signal
Procedure, shortened: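 Measured 24 h post-dosing in transiently transfected HepG2 cells, this internal-marker endpoint reports reporter mRNA via RT-PCR with fluorescent primer extension and capillary electrophoresis. DMSO served as negative control and baseline for bidirectional fitting.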

[6] = biological target: Hypoxia-inducible factor 1-alpha (Homo sapiens) (UniProt Q16665); test: ATG_HIF1a_CIS: Attagene CIS-FACTORIAL HepG2 Assay for human Hypoxia Inducible Factor 1 (HIF1A) (AID 2282951); details: HepG2 Attagene cis-factorial HIF1a reporter transcription; actives raise or lower the signal
Hypoxia-inducible factor 1-alpha (Homo sapiens), sequence (Q16665 whole entry, looked up): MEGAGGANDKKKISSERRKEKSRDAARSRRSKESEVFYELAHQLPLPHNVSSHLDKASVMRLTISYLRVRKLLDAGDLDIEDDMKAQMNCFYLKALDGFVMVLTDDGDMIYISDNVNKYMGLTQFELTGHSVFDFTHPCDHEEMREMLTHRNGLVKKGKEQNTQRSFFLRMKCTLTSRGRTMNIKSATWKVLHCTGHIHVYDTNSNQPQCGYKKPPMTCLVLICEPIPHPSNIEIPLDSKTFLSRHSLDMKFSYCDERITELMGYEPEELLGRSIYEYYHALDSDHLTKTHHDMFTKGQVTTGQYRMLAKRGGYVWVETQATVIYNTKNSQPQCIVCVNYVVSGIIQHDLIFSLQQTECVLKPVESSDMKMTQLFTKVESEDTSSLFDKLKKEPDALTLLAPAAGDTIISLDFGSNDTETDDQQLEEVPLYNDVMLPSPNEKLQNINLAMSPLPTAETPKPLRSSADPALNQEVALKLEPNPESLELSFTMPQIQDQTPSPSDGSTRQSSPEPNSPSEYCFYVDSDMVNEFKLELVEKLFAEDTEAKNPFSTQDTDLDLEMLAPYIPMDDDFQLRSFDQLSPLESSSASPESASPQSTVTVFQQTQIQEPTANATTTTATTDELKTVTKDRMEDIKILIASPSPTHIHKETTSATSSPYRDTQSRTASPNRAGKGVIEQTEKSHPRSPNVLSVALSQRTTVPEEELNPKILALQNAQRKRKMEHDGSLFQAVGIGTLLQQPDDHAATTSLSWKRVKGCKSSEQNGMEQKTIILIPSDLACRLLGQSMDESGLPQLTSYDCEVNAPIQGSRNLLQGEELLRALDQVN
Procedure, shortened: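 After 24 h chemical exposure of reporter-transfected HepG2 cells, reporter cDNA was PCR-amplified, labelled by 6-FAM primer extension (2 min 95 C, 20 s 68 C, 10 min 72 C), HpaI-cut (2 h, 37 C) and analysed by CE.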

[7] = biological target: Hepatocyte nuclear factor 6 (Homo sapiens) (UniProt Q9UBC0); test: ATG_HNF6_CIS: Attagene CIS-FACTORIAL HepG2 Assay for human Hepatocyte Nuclear Factor 6 (HNF6) (AID 2282952); details: HepG2 Attagene cis-factorial HNF6 reporter transcription; actives raise or lower the signal
Hepatocyte nuclear factor 6 (Homo sapiens), sequence (Q9UBC0 whole entry, looked up, the tested form may be a part): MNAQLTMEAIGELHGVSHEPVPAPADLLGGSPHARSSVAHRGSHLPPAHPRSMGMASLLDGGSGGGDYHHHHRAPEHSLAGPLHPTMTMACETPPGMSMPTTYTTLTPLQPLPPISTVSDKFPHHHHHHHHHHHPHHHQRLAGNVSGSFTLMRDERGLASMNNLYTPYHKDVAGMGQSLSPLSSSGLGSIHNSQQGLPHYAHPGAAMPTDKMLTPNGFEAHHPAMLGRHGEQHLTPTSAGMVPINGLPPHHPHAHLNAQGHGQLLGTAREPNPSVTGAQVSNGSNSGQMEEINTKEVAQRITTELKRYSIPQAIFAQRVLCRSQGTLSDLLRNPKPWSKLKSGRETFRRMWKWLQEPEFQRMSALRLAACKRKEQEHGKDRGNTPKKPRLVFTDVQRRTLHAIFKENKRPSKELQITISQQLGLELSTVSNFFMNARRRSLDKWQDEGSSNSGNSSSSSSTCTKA
Procedure, shortened: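 Twenty-four-hour chemical treatment of reporter-transfected HepG2 cells precedes RNA isolation, DNase-treated reverse transcription and PCR of reporter sequences. Labelled fragments are sized by capillary electrophoresis and fitted bidirectionally versus DMSO.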

[8] = biological target: Heat shock factor protein 1 (Homo sapiens) (UniProt Q00613); test: ATG_HSE_CIS: Attagene CIS-FACTORIAL HepG2 Assay for human Heat Shock Transcription Factor 1 (HSE) (AID 2282953); details: HepG2 HSE cis-reporter, Attagene RNA transcription; actives raise or lower the signal
Heat shock factor protein 1 (Homo sapiens), sequence (Q00613 whole entry, looked up): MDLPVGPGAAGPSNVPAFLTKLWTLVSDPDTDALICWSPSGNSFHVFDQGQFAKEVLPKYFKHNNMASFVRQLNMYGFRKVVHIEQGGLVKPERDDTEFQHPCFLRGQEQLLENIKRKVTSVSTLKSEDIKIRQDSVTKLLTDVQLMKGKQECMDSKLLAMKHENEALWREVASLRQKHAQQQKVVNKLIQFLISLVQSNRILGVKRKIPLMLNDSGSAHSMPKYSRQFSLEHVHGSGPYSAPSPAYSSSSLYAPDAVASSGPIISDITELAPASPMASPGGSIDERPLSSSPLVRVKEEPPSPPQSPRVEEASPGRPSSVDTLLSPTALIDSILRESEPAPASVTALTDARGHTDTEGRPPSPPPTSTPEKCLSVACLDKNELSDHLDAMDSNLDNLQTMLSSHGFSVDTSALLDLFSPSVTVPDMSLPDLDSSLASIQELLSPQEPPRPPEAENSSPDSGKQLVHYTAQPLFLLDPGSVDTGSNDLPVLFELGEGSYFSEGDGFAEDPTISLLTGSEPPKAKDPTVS
Procedure, shortened: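 Reporter mRNA induction in HepG2 is measured 24 h after dosing, using transiently transfected multiplexed cis-regulated reporter units. Signal comes from capillary electrophoresis of labelled RT-PCR products, with DMSO as negative control.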

[9] = ATG_MRE_CIS: Attagene CIS-FACTORIAL HepG2 Assay for human Metal Responsive Element (MRE) (AID 2282954); details: HepG2 MRE cis-reporter transcription, Attagene multiplex; actives raise or lower the signal
Procedure, shortened: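 Readout: capillary electrophoresis of 6-FAM-labelled, HpaI-digested RT-PCR reporter products. System: HepG2 cells carrying transient multiplexed cis reporters, dosed 24 h. Analysis: bidirectional fit, DMSO baseline.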

[10] = ATG_PBREM_CIS: Attagene CIS-FACTORIAL HepG2 Assay for human Phenobarbital-responsive Enhancer Module (PBREM) (AID 2282955); details: HepG2 PBREM cis-reporter, Attagene multiplexed transcription; actives raise or lower the signal
Procedure, shortened: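 Measures endogenous factor action on a phenobarbital-responsive enhancer module. HepG2 transiently carrying cis reporters, 24 h treatment, mRNA read-out by RT-PCR plus capillary electrophoresis.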

Structure (SMILES)	outcome [1]	outcome [2]	outcome [3]	outcome [4]	outcome [5]	outcome [6]	outcome [7]	outcome [8]	outcome [9]	outcome [10]	AC50 [1]	AC50 [3]	AC50 [6]	AC50 [9]	AC50 [2]
Cc1ccc(OC(=O)CC(C)C)cc1	inactive	inactive	inactive	inactive	inactive	inactive	inactive	inactive	inactive	inactive	–	–	–	–	–
CCCC(C)CCC(C)=O (stereo not given)	inactive	inactive	inactive	inactive	inactive	inactive	inactive	–	inactive	inactive	–	–	–	–	–
NNC(=O)c1cccc(C(=O)NN)c1	inactive	inactive	inactive	inactive	inactive	inactive	inactive	inactive	inactive	inactive	–	–	–	–	–
COC(=O)c1sccc1S(N)(=O)=O	inactive	inactive	inactive	inactive	inactive	inactive	inactive	–	inactive	inactive	–	–	–	–	–
OC1OCCOC1O (stereo not given)	inactive	inactive	inactive	inactive	inactive	inactive	inactive	inactive	inactive	inactive	–	–	–	–	–
Cn1c(=O)[nH]c2ncn(C)c2c1=O	inactive	inactive	inactive	inactive	inactive	–	inactive	inactive	–	–	–	–	–	–	–
O=Nc1ccc(O)cc1	inactive	inactive	inactive	inactive	inactive	inactive	inactive	inactive	inactive	inactive	–	–	–	–	–
O=C(C(Cl)Cl)N1CCOC12CCCCC2	–	inactive	inactive	inactive	inactive	inactive	inactive	–	inactive	inactive	5.74 µM (active)	–	–	–	–
NC(=O)NNC(N)=O	inactive	inactive	inactive	inactive	inactive	inactive	inactive	–	inactive	–	–	–	–	–	–
O=Cc1ccc(CO)o1	inactive	inactive	inactive	inactive	inactive	inactive	inactive	inactive	inactive	inactive	–	–	–	–	–
Cc1cc(O)c(Cl)c(C)c1Cl	inactive	inactive	inactive	inactive	inactive	inactive	inactive	inactive	inactive	inactive	–	–	–	–	–
O=S(=O)(O)c1ccccc1C=Cc1ccc(-c2ccc(C=Cc3ccccc3S(=O)(=O)O)cc2)cc1	inactive	inactive	inactive	inactive	inactive	inactive	inactive	–	inactive	inactive	–	–	–	–	–
NC(=O)c1ccccc1O	inactive	inactive	inactive	inactive	inactive	inactive	inactive	–	inactive	–	–	–	–	–	–
CC(=O)[C@H]1[C@H](C#N)C[C@H]2[C@@H]3CC=C4C[C@@H](O)CC[C@]4(C)[C@H]3CC[C@@]21C	inactive	inactive	inactive	inactive	inactive	–	inactive	inactive	inactive	–	–	–	–	–	–
Cc1cnc(NC(=O)C2=C(O)c3ccccc3S(=O)(=O)N2C)s1	inactive	inactive	inactive	inactive	inactive	–	inactive	–	–	–	–	–	–	–	–
CCCCCC/C=C\CCCCCCCC(=O)O	inactive	inactive	inactive	inactive	inactive	inactive	inactive	inactive	inactive	inactive	–	–	–	–	–
O=C(O)CC(C(=O)O)C(CC(=O)O)C(=O)O (stereo not given)	inactive	inactive	inactive	inactive	inactive	inactive	inactive	inactive	–	inactive	–	–	–	–	–
CCOc1nc(F)cc2nc(S(=O)(=O)Nc3c(Cl)cccc3C(=O)OC)nn12	inactive	inactive	inactive	inactive	inactive	inactive	inactive	–	–	inactive	–	–	–	–	–
CCOC(=O)c1ccccc1C(=C1C=C(Br)C(=O)C(Br)=C1)c1cc(Br)c(O)c(Br)c1	–	inactive	–	inactive	inactive	–	inactive	–	–	–	62.5 µM (active)	28.8 µM (active)	35.8 µM (active)	26.2 µM (active)	–
CCOC(=O)[C@H](C)O	inactive	inactive	inactive	inactive	inactive	inactive	inactive	inactive	–	inactive	–	–	–	–	–
OCCCS	inactive	inactive	inactive	inactive	inactive	inactive	inactive	inactive	inactive	inactive	–	–	–	–	–
CC(=O)[C@@]1(O)CC[C@H]2[C@@H]3C[C@H](C)C4=CC(=O)C=C[C@]4(C)[C@@]3(F)[C@@H](O)C[C@@]21C	inactive	–	inactive	inactive	inactive	inactive	inactive	inactive	inactive	inactive	–	–	–	–	0.0821 µM (active)
CC(C)(C)c1ccc(-c2ccc(C(C)(C)C)cc2)cc1	inactive	inactive	inactive	inactive	inactive	inactive	inactive	–	inactive	inactive	–	–	–	–	–
O=C1CC2CC1C1CCCC21 (stereo not given)	inactive	inactive	inactive	inactive	inactive	inactive	inactive	–	inactive	inactive	–	–	–	–	–
